The text below walks through data of PubChem BioAssay (Tox21).

Values without a mark were called inactive. Records with an inconclusive call do not appear. The source made the active and inactive calls. Unless noted, the call rests on the fitted dose curve; in most records, active means well fitted curve in the direction sought with a large enough effect in the repeat runs; inconclusive means weak or mixed curves; inactive means no such curve, though single readings can be large; an effect the other way counts as inactive or inconclusive.

Assay [1] is described as follows: qHTS assay to identify small molecule HDAC inhibitors (AID 1259364). Further: potency means the concentration at half of the fitted maximal effect.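 Further: wild-type HCT-116 cells with endogenous class I/II HDAC activity; nearly all actives have a fitted effect of over 45% in size.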 On activity change, negative = inhibition: top concentration of the series differs between compounds. The method in brief: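 Relative class I and II HDAC activity is taken from the luminogenic signal in HCT-116 cells, with compound exposure 2 hr and reagent development 30 min at room temperature.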
(In qHTS, concentration-response curves come from the screen itself.)

Assay [2] in a line: qHTS assay to identify small molecule HDAC inhibitors - cell viability counter screen (AID 1259365). Further: series mostly up to about 92 µM; nearly all actives have a fitted effect of over 50% in size. Put shortly: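 HCT-116 (wild type), 1,500 cells/well, overnight 37C/5% CO2; compound in DMSO 2hr; CellTiter-Glo 30min RT; luminescence read.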
The nature of assay [3]: qHTS assay to identify small molecule agonists of the sonic hedgehog signaling (Shh) pathway (AID 1259368; calls by dose curve;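 further: NIH/3T3-derived 3T3Gli1-Luc cells carrying a stable Gli1-driven firefly luciferase reporter; series mostly up to about 92 µM; nearly all actives have a fitted effect of over 15% in size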). The method in brief: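 Mouse fibroblast (NIH/3T3) reporter cells with stably integrated Gli1-Luc were treated 24 hr with compound; firefly luciferase luminescence served as the read-out.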
Assay [4] is described as follows: qHTS assay to identify small molecule antagonists of the sonic hedgehog signaling (Shh) pathway (AID 1259369; calls by dose curve; further: nearly all actives have a fitted effect of over 45% in size; further: potency means the concentration at half of the fitted maximal effect). The method in brief: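 Conditioned medium drives Shh signalling in 3T3Gli1-Luc cells; compounds in DMSO co-applied, 24hr at 37 C, then luciferase luminescence.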
Assay [5] can be described thus: qHTS assay to identify small molecule agonists of the estrogen receptor beta (ER-beta) signaling pathway - cell viability counter screen (AID 1259380). Further: nearly all actives have a fitted effect of over 30% in size. Further: potency means the concentration at half of the fitted maximal effect. The method in brief:
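Cells used were ER-beta-UAS-bla HEK293T in medium with 2% charcoal-stripped FBS. They were treated for 16 hr at 37C. Viability came from CellTiter-Glo luminescence.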

Assay [6] in a line: qHTS assay to identify small molecule antagonists of the estrogen receptor beta (ER-beta) signaling pathway - cell viability counter screen (AID 1259382). Further: series mostly up to about 92 µM; nearly all actives have a fitted effect of over 55% in size. Put shortly:
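Agonist-stimulated (1nM E2) ER-beta-UAS-bla HEK293T cells are incubated with library compounds for 16 hr at 37C. Cell viability is then assessed in the reporter-assay wells by adding CellTiter-Glo and reading luminescence after 30 min.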

The nature of assay [7]: qHTS assay to identify small molecule agonists or antagonists of the thyroid stimulating hormone receptor (TSHR) signaling pathway - wild type cell line counter screen (AID 1259384; calls by dose curve). The method in brief: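 Counter screen in untransfected Hek293: compounds (15-point titration, triplicate) plus phosphodiesterase inhibitor Ro20-1724 added after 18 h plating; 30 min RT. Intracellular cAMP via competitive d2/cryptate immunoassay, 1 h incubation.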

The target in assay [8] is Thyrotropin receptor (Homo sapiens) (UniProt P16473). As to the kind of experiment: qHTS assay to identify small molecule antagonists of the thyroid stimulating hormone receptor (TSHR) signaling pathway (AID 1259385; calls by dose curve; further: nearly all actives have a fitted effect of over 20% in size). Put shortly:
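Antagonist mode: compound-treated TSHR-expressing HEK293 cells were stimulated with 1.5 ng/mL TSH (final) in presence of Ro20-1724 for 30 min at RT. HTRF cAMP detection after 1 h; each compound tested at 15 concentrations, triplicate.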

Assay [9] can be described thus: qHTS assay to identify small molecule agonists of the estrogen receptor alpha (ER-alpha) signaling pathway in the presence of an antagonist - cell viability counter screen (AID 1259386).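 Further: cells exposed to compounds for 22 h at 37 °C before the viability read; nearly all actives have a fitted effect of over 30% in size.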 Further: potency means the concentration at half of the fitted maximal effect. On activity change, negative = cytotoxicity: series mostly up to about 92 µM. Put shortly:
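ICI-182,780 at 10.0nM final accompanies the compound titration (15 concentrations, 22hr, 37C) on VM7Luc4E2 cells. The CellTiter-Fluor fluorescence readout runs in the same wells as the luciferase assay.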

The nature of assay [10]: qHTS assay to identify small molecule antagonists of the androgen receptor (AR) signaling pathway using the MDA cell line in the presence of 0.5 nM R1881 - cell viability counter screen (AID 1259242). Further: nearly all actives have a fitted effect of over 45% in size. Put shortly:
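R1881 at 0.5 nM final stimulated MDA-kb2 cells during 16 hr compound treatment at 37C. Cytotoxicity read: CellTiter-Fluor fluorescence after 30 min.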

The nature of assay [11]: qHTS assay to identify small molecule agonists of the sonic hedgehog signaling (Shh) pathway - cell viability counter screen (AID 1259366). Further: nearly all actives have a fitted effect of over 50% in size. Further: potency means the concentration at half of the fitted maximal effect. Put shortly:
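CellTiter-Fluor fluorescence read-out, 1 hr at 37C, added after 23hr compound exposure. Cells: 3T3 Gli1-Luc, an NIH/3T3 clone with stably integrated Gli1-Luc reporter, plated 4hr before compound.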

Assay [12] can be described thus: qHTS assay to identify small molecule antagonists of the sonic hedgehog signaling (Shh) pathway - cell viability counter screen (AID 1259367). Further: nearly all actives have a fitted effect of over 55% in size. Further: potency means the concentration at half of the fitted maximal effect. Put shortly:
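Cells: 3T3 Gli1-Luc, 2,000/well, 4 hr pre-incubation. Compounds in DMSO, then conditioned medium. Incubation 24 hr, 37C, 5% CO2. CellTiter-Fluor at 23 hr, 1 hr, fluorescence.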

Assay [13] in a line: qHTS assay to identify small molecule agonists of the androgen receptor (AR) signaling pathway in the presence of an antagonist - cell viability counter screen (AID 1259379).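 Further: MDA-kb2 human breast cancer cells carrying an MMTV luciferase reporter; series mostly up to about 92 µM; nearly all actives have a fitted effect of over 25% in size.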 Put shortly:
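A CellTiter-Fluor read-out measured viability of MDA-kb2 reporter cells (MMTV promoter with AR and GR response elements). Treatment: nilutamide 3.0uM final with compounds at 15 concentrations, 16 hr, 37C, 0% CO2.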

Assay [14] has as its target Estrogen receptor beta (Homo sapiens) (UniProt Q92731). As to the kind of experiment: qHTS assay to identify small molecule agonists of the estrogen receptor beta (ER-beta) signaling pathway (AID 1259377; active means well fitted activation curve with a large enough effect in the signal ratio in the repeat runs, not every such curve was filed as active; the % refers to the signal ratio). Put shortly: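 Beta-lactamase reporter readout: fluorescence of LiveBLAzer B/G FRET substrate after 2 h at room temperature, following 16 h compound treatment of ER-beta-UAS-bla HEK293T cells at 37C in 2% charcoal-stripped FBS medium.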

Assay [15] deals with Estrogen receptor (Homo sapiens) (UniProt P03372). The assay is described as follows: qHTS assay to identify small molecule agonists of the estrogen receptor alpha (ER-alpha) signaling pathway in the presence of an antagonist (AID 1259383; calls by dose curve; further: top concentration of the series differs between compounds; nearly all actives have a fitted effect of over 15% in size). The method in brief: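 Using VM7Luc4E2 cells seeded 24hr before treatment, antagonist ICI-182,780 (10.0nM final) was added, followed by compounds at 15 concentrations. Plates incubated 22hr; ONE-Glo luminescence quantified reporter activity.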

The target of assay [16] is Estrogen receptor beta (Homo sapiens) (UniProt Q92731). As to the kind of experiment: qHTS assay to identify small molecule antagonists of the estrogen receptor beta (ER-beta) signaling pathway (AID 1259378; active means well fitted inhibition curve with a large enough effect in the signal ratio in the repeat runs, not every such curve was filed as active; the % refers to the signal ratio). Put shortly: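 Antagonist mode: compounds added to beta-lactamase reporter HEK293T ER-beta-UAS cells stimulated with E2 (1nM final), 16 hr at 37C. LiveBLAzer B/G FRET substrate, 2 hours room temperature, fluorescence read-out.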
On the % scale 0 is the no-effect control and ±100 the full control effect.

Sequence of Thyrotropin receptor (Homo sapiens) (P16473 whole entry, looked up): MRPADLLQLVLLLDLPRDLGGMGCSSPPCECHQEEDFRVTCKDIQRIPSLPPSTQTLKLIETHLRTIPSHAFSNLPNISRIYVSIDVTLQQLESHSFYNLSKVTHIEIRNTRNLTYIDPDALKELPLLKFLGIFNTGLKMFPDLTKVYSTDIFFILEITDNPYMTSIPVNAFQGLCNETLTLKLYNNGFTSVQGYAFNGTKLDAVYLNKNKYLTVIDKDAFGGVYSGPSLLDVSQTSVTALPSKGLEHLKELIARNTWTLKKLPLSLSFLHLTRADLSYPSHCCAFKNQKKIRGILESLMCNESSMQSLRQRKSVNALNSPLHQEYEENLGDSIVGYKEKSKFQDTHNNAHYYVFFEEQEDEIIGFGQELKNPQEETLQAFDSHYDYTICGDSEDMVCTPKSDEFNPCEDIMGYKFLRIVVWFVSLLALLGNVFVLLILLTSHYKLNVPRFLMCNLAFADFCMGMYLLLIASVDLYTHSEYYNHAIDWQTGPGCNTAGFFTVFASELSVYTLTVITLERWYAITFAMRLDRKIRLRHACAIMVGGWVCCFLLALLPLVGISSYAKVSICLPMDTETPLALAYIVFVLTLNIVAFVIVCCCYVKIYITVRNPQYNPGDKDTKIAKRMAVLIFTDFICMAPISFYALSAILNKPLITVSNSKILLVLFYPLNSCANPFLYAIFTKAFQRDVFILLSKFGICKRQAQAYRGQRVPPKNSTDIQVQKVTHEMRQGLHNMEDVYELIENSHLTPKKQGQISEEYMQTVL
Sequence of Estrogen receptor (Homo sapiens) (P03372 whole entry, looked up): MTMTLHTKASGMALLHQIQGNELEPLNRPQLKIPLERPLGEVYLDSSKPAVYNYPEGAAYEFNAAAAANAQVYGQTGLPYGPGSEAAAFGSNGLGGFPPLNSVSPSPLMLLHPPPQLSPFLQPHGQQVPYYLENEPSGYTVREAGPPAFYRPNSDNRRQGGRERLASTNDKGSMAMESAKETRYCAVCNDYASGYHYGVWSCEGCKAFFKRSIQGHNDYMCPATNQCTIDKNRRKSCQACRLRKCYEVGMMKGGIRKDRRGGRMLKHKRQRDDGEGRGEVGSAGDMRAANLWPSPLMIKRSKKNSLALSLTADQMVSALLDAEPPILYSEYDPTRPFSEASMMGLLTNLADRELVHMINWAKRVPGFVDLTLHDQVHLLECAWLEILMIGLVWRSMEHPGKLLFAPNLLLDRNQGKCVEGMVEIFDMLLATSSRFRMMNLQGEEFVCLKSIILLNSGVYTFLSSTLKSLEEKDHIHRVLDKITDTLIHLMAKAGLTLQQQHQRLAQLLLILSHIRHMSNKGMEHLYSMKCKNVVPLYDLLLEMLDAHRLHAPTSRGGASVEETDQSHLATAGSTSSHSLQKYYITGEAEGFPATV
Sequence of Estrogen receptor beta (Homo sapiens) (Q92731 whole entry, looked up): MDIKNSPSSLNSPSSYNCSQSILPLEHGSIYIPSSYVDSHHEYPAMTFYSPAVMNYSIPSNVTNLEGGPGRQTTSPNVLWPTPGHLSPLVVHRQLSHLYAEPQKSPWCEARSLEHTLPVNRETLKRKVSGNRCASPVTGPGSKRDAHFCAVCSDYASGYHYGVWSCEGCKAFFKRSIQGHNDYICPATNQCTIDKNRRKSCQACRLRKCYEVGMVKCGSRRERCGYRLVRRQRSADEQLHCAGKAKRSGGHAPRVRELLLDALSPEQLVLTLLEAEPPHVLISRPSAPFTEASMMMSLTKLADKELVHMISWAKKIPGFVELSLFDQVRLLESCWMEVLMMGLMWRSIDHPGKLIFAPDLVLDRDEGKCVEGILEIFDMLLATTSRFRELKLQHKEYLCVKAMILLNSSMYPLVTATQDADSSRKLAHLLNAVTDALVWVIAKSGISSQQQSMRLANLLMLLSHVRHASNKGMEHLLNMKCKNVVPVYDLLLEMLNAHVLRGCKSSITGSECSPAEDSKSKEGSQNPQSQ

`CC1=NN(c2cc(Cl)c(S(=O)(=O)O)cc2Cl)C(=O)C1N=Nc1ccc(S(=O)(=O)O)cc1` (stereo not given): the Potency is 27.3 µM (active) in [1] and 61.1 µM (active) in assay [9]. The compound was classed as inactive in assay [2], in assay [6] and in assay [7]. For the same compound, the Potency result in assay [3], in assay [4], in assay [5] and in [8] was “inactive” in each case.
As for `CC(C)C[C@H](NC(=O)OCC1c2ccccc2-c2ccccc21)C(=O)O`, the outcome in assay [10] and in [7] was inactive. For the same compound, the Potency result in assay [1], in assay [11], in assay [12], in assay [3], in [4] and in assay [13] was “inactive” throughout. Moreover, the Potency entry in [9] was “inactive”. In addition, the Potency in assay [5] was 61.1 µM (active).
In the case of `CC[C@H]1CC[C@H](NCc2cc3c(cc2OC)[C@H]2C[C@H]2C(=O)N3C)[C@H](c2ccccc2)N1`, the result in assay [10], in assay [2], in assay [14], in assay [6] and in assay [7] was inactive. For the same compound, the Potency result in assay [1], in [3], in assay [15] and in assay [8] was “inactive” each time. Further, the Potency in [12] is 8.63 µM (active); in [4] it was 4.33 µM (active).
`CCN(CC)C(=O)N(CC)CC`: the result in assay [10] and in assay [6] was inactive. For the same compound, the Potency entry in [1], in [11], in assay [12], in assay [3], in [4] and in assay [13] was “inactive” in each case. Besides, the Potency result in assay [5] and in assay [9] was “inactive” in each case.
As for `NC(Cc1ccc(F)cc1)C(=O)O` (stereo not given), the viability change, negative = cytotoxic in [10] was 3.8% [at 8.39 µM]; in assay [11], -12.8% [at 8.39 µM]. Besides, the results for the activity change, negative = inhibition in assay [1], in assay [4] and in assay [8] were -2.41% [at 8.39 µM], -11.4% [at 8.39 µM] and -1.13% [at 8.39 µM], respectively. Further, the activity change, negative = cytotoxicity is 4.97% [at 8.39 µM] in assay [2]; -0.068% [at 8.39 µM] in assay [13]; 1.35% [at 8.39 µM] in [5]; 1.79% [at 8.39 µM] in [6]; 2.6% [at 8.39 µM] in assay [9]. Besides, the activity change in assay [3] is 0.322% [at 8.39 µM, active compounds read high]. Further, in [14], the activation was -1.32% [at 8.39 µM].
With `CN(C)C(=O)NC1(c2ccccc2)CCN(CCC[C@]2(c3ccc(Cl)c(Cl)c3)CCCN(C(=O)c3ccccc3)C2)CC1`, the viability change, negative = cytotoxic in assay [10] was -6.41% [at 19 µM]. In addition, the activity change, negative = inhibition was -4.11% [at 19 µM] in [1], -22.9% [at 19 µM] in assay [4] and -0.429% [at 19 µM] in assay [8]. The activity change, negative = cytotoxicity is -5.58% [at 19 µM] in assay [2], -7% [at 19 µM] in assay [13] and -18% [at 19 µM] in [6]. In addition, the Potency in assay [11] was 13 µM (active). Besides, the activity change in assay [3] is -5.82% [at 18.9 µM, active compounds read high]. For the same compound, the values for the activation in [14] and in [15] were -0.37% [at 19 µM] and -0.618% [at 19 µM], respectively. In assay [16], the activity, negative = inhibition is -8.74% [at 19 µM]. Moreover, the cAMP activity change in assay [7] was -1.66% [at 18.9 µM].
Regarding `Cc1ccc([N+](=O)[O-])c(N)c1`, the result in assay [10], in assay [2], in assay [6] and in [7] was inactive. The Potency result in assay [1], in [3], in [16], in assay [5], in [8] and in assay [9] was “inactive” throughout. In addition, the Potency in assay [4] is 18.9 µM (active).
`CCCCCCCCCC#N`: the result in assay [10], in assay [2], in [14], in assay [6] and in [7] was inactive. Besides, the Potency entry in [1], in assay [3], in [13], in assay [5], in assay [15] and in [8] was “inactive” in each case. The Potency entry in assay [9] is “inactive”. The results for the Potency in [12] and in assay [4] were 60.8 µM (active) and 24.2 µM (active), respectively.
Take `CCOC(=O)COc1ccc2c(c1)CC(NCC(O)c1cccc(Cl)c1)CC2` (stereo not given): the outcome in assay [10], in assay [2] and in assay [6] was inactive. Moreover, the Potency entry in assay [1], in assay [3], in assay [15] and in assay [8] was “inactive” each time. Besides, the Potency in [11] was 21.9 µM (active); in assay [12], 27.5 µM (active); in assay [4] it was 27.5 µM (active).
